Screening results: PubChem BioAssay, Broad Institute
HIF activator = HIF pathway transcriptional activation; U2OS HRE-luciferase reporter, luminescence; normalized: DMSO 0%, desferrioxamine 100%; activation, % at 7.5 µM (by protocol); actives 0.32% (n = 300,000); AID 1910;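 active = mean activation of at least 10% of the iron chelator positive control signal, with at least half of replicates also reaching 10%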
ALR H2O2 inh = human ALR oxidase inhibition via reduced H2O2; P55789; purified ALR, DTT oxidation, H2O2 HRP-luminol luminescence; inhibition, % (concentration not given with the values); actives 3.8% (n = 290,000); AID 485317;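 active = mean replicate inhibition above about 79%, with every replicate also reaching it, limit read from the data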
Target sequence (P55789 whole entry, looked up): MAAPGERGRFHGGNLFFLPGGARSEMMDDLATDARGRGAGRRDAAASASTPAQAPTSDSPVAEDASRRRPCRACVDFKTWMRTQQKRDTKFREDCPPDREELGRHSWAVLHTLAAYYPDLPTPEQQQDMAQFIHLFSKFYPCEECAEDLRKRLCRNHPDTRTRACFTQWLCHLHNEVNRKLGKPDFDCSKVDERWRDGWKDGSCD
AI-2 QS mod = modulators of Vibrio harveyi AI-2 quorum sensing system. Vibrio harveyi JMH597 AI-2 luminescence/OD600 ratio, 9 h; stronger effect = lower value; strain lacks LuxN and CqsS sensors; 0 = neutral-control median. activity change, % at 7.5 µM. actives 0.4% (n = 300,000); in the data active = activity change below about -75%, passing the limit was not always enough;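 note: luminescence divided by OD600 gain over 9 h not by final OD600 alone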
SUMO Mot1 rescue = inhibitors of SUMOylation pathway: yeast Mot1-301 growth rescue | actives 1% (n = 320,000) | AID 2716 | S. cerevisiae Mot1-301 growth rescue, ATP luminescence, 38.5C; percent above DMSO median, 100 means doubled | growth rescue, % at 18.8 µM;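 active = every valid replicate shows activation above 250% relative to neutral control wells; inactive = the rest, any valid replicate at or below 250%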;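 note: OY570 slx delta 5 strain wells were the positive control but not used for scaling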
Mot1 SUMO dose = inhibits SUMO pathway, affecting Mot1-301 yeast growth; shares compounds with SUMO Mot1 rescue; S. cerevisiae Mot1-301 galactose growth, ATP luminescence, 24 h; -100 = growth of slx-deleted rescue strain; growth activity, percent, % at 42 µM; 2,300 tested, under 10 active;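 active = Signal drops as the depositor expects, and the fitted half-maximal dose is no more than ten times the top valid tested dose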;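 note: more negative values mean stronger growth rescue toward the control strain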
Active calls of the source: *; / = no result shown; + = active, no number. The list is not random: actives were taken first. Their share in the collection is about 4.8%.

SMILES | HIF activator | ALR H2O2 inh | AI-2 QS mod | SUMO Mot1 rescue | Mot1 SUMO dose
O=c1c2ccccc2nc(SCc2ccc([N+](=O)[O-])cc2)n1CCCO | -1 | 9 | 5 | 464* | 0
O=C(COC(=O)Cc1c[nH]c2ccccc12)Nc1cc(S(=O)(=O)N2CCOCC2)ccc1Cl | / | -1 | / | 69 | /
COc1cccc(OC)c1C(=O)N1CCN(Cc2ccccc2C)CC1 | 0 | 0 | -9 | 359* | 1
CC1C(=O)CC(c2ccccc2)N(C)C1c1ccccc1 (configuration not stated) | 0 | -2 | 27 | 537* | 0
O=C(CCNS(=O)(=O)c1cccc2nsnc12)NCCC1=CCCCC1 | 0 | 1 | 21 | 712* | 0
Cc1ccc(-n2c(SCC(=O)N(C)C3CCS(=O)(=O)C3)nc3ccccc3c2=O)cc1 (configuration not stated) | 0 | 19 | 4 | 499* | 0
CC(C)(C)C1c2[nH]c3ccccc3c2CCN1Cc1cccc(OCCO)c1 (configuration not stated) | 0 | 10 | 27 | 710* | 0
Cc1ccc(OCCNC(=O)CCNC(=O)c2ccc(Cl)cc2)cc1 | / | -5 | / | 15 | /
CCCCOC(=O)Nc1ccc(C(N)=O)cc1 | 1 | -3 | -51 | -14 | /
CCn1c(O)c(C=Nc2ccccc2)sc1=S | 2 | 6 | 7 | -15 | /
Cc1nn(-c2ccccc2)c(C)c1/C=C/C(=O)OCC(=O)Nc1ccc(S(N)(=O)=O)cc1 | / | -2 | / | 0 | /
CCCNC(=O)Cn1nc(C)n2c(cc3cc(F)ccc32)c1=O | -25 | -12 | 57 | + | 0
CC1=Nc2ccccc2/C1=C\c1nc(-c2ccccc2)oc1O | 1 | 1 | 5 | 623* | -1
COc1cccc(C(=O)Nc2ccc(C(F)(F)F)n(C)c2=O)c1 | 2 | -4 | -8 | 84 | /
COc1ccc(NC(=O)c2ccc(-c3csc(C)n3)cc2)cc1 | -22 | -2 | 33 | 796* | 0
OC1COC(O)C(O)C1O (configuration not stated) | 0 | -34 | 1 | -10 | /
COC(=O)CN1C(=O)c2cccc3cccc1c23 | 2 | -16 | 28 | 798* | -1
c1ccc(COc2cncc(-c3cccnc3)c2)cc1 | / | -5 | / | -10 | /
O=C(Nc1cccc(F)c1)c1ccc2ncsc2c1 | 5 | / | 7 | 87 | /
COc1ccccc1N1CCN(CCN2C(=O)C3CCCCN3C2=O)CC1 (configuration not stated) | -14 | 44 | 27 | 454* | 0
Cc1ccc(/C=N/N2C(=S)SC(C)(C)C2N(O)C(=O)Nc2ccc([N+](=O)[O-])cc2)cc1 (configuration not stated) | 0 | -34 | -1 | -4 | /
Cc1cccc(CS(=O)(=O)Cc2ccc(C(=O)NCC3CCCO3)o2)c1 (configuration not stated) | 0 | -1 | -1 | 667* | 1
O=C(CCC1CCCN(C(=O)Cc2cccc(F)c2)C1)N1CCN(c2ccccn2)CC1 (configuration not stated) | 0 | 0 | 12 | 426* | 0
CC(C)Cc1cc(CN2CCC(CO)(Cc3ccccc3)CC2)[nH]n1 | 2 | -3 | 30 | 455* | -1
O=C(NC1CCCCC1)c1ccc2snnc2c1 | 1 | 1 | / | 529* | 0
SMILES | HIF activator | ALR H2O2 inh | AI-2 QS mod | SUMO Mot1 rescue | Mot1 SUMO dose
COc1cccc(N=Nc2c(=O)[nH]n3c(=O)cc(C)[nH]c23)c1 | 0 | 8 | 0 | 372* | 1
COc1cc(NC(=O)c2ccccc2F)c(OC)cc1NC(=O)CN1CCCCC1 | 5 | -38 | 6 | 552* | 0
O=C1c2ccccc2NC(c2ccccc2O)N1O (configuration not stated) | -10 | 91* | 49 | 384* | -1
O=C(NC1CCCC1)c1ccc2c(c1)N(Cc1ccc(F)cc1)CCS2 | 4 | 39 | -8 | 9 | /
O=C(C[n+]1ccc(C(=O)NCc2ccccc2)cc1)c1ccc(Cl)cc1 | 0 | 14 | 29 | -7 | /
CCS(=O)(=O)N1CCC(C(=O)NCCCN2CCN(c3ccccc3F)CC2)CC1 | 0 | 6 | 10 | 481* | 1
CC(=O)Nc1ccc(/C(C)=N/NC(=O)c2ccncc2)cc1 | 2 | -3 | 20 | + | 0
CSc1ccccc1-c1nc(-c2ccncc2)no1 | 5 | -5 | 13 | 718* | 0
O=C(c1ccc(C(F)(F)F)n(Cc2ccc(Cl)cc2)c1=O)N1CCOCC1 | -1 | -49 | 16 | -6 | /
CC(OC(=O)CNC(=O)c1sc2ccccc2c1Cl)C(=O)NC1(C#N)CCCCC1 (configuration not stated) | / | -4 | / | -9 | /
CC1CCN(CCNC(=O)C2CCCN(S(=O)(=O)c3cccc4nsnc34)C2)CC1 (configuration not stated) | 0 | -4 | / | 454* | 0
COc1ccccc1CNC(=O)C(C)Sc1ccc(C)cc1 (configuration not stated) | 0 | -18 | 23 | 416* | 0
O=C(c1ccco1)N1CCN(c2ccc(F)cc2)CC1 | 1 | 38 | 8 | 11 | /
COc1cccc(C(=O)Nc2cc(C)nn2-c2ccccc2)c1OC | 0 | / | -10 | 3 | /
Cc1cc(NS(=O)(=O)c2ccc(NC(=O)Nc3ccc4c(c3)OCO4)cc2)no1 | 1 | / | -6 | -13 | /
CC1CCN(C(=O)c2[nH]cnc2C(=O)Nc2ccon2)CC1 | / | -3 | / | 5 | /
CCOc1ccccc1C(=O)NCc1ccc2c(c1)OCO2 | 0 | 6 | 17 | 879* | -1
Cc1ccc2[nH]cc(CCNC(=O)C3CCCO3)c2c1 (configuration not stated) | 0 | 70 | 46 | 9 | /
O=C(CN1C(=O)NC(CCc2ccccc2)C1=O)Nc1ccc(F)c(F)c1F (configuration not stated) | / | -2 | / | 29 | /
Cc1c(C(=O)NC2CCN(Cc3ccccc3)C2)oc2c(Cl)cccc12 (configuration not stated) | 0 | 0 | 10 | -15 | /
Cc1cccc(NC(=S)NCc2ccco2)c1C | 0 | 1 | -8 | 619* | 0
Cc1ccc(C(=O)/C=C/c2ccc(-c3ccccc3[N+](=O)[O-])o2)cc1 | 0 | -19 | -2 | 491* | -1
O=C(OCc1nc2ccsc2c(=O)[nH]1)c1ccco1 | 0 | / | -2 | 651* | 0
CCn1c(SCC(=O)Nc2ccc(OCc3ccccc3)cc2)nnc1-c1ccco1 | 2 | 35 | 33 | 837* | 1
